# Test results reported in PubChem BioAssay (NCI).
# Where “and” joins values, the source holds several entries; their conditions need not be identical. Identical values can stand only once. Compounds without any hit were thinned out: in the full panel of roughly 83,000, 20% have a hit.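 Treatment: one concentration, 48 hours, 96-well format. Scoring: percent growth, with anything below 10 considered active.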 Calls of active or inactive are those of the source.
# System: MDA-MB-468 breast
# Test: NCI-60 one-dose screen, 48 h (100 = growth as untreated, 0 = no growth, -100 = all killed)
# Conditions: 10 µM unless noted
# Description: Growth inhibition of the MDA-MB-468 human Breast tumor cell line is measured as a screen for anti-cancer activity. Cells are grown in 96 well plates and exposed to the test compound for 48 hours. Compounds are tested at a single concentration, which is 10^-5 M for most compounds. The reported endpoint is percent growth (GI% or GIPRCNT), where numbers from 0 - 100% represent growth inhibition, and numbers from -100% - 0 represent cell death. For example, a value of 40 represents 60% growth inhibition. A value of 0 means no net growth occurred over the course of the experiment. A value of -40 indicates 40% of cells at the beginning of the experiment died by the end of the experiment. A value of -100 means all cells are dead at the end of the experiment.
# NCI-60 Human Tumor Cell Lines Screen was performed using the standard one-dose NCI protocol, which is described in more detail at https://dtp.cancer.gov/discovery_development/nci-60/default.htm.
# Compounds with GIPRCNT values below 10 were considered active. Activity score was based on GIPRCNT using the following formula: […]
# Score is 0 for GIPRCNT values of 100 or above, 50 for GIPRCNT values of 0, and 100 for GIPRCNT values of -100.
row,Compound,growth
1,CCSc1nc2ccccc2o1,111% (inactive)
2,COc1cc(NCCCCCNC(C)C)c2ncccc2c1,87.6% (inactive) and 39.1% (inactive)
3,O=S(=O)(OCCO)c1ccccc1,97% (inactive)
4,O=C1Nc2ccccc2/C1=C/c1c[nH]c2ccccc12,44.4% (inactive)
5,CCOc1ccccc1NC(=O)CCC(=O)OC,99.7% (inactive)
6,O=C(CN1CCN(c2cc3c(cc2F)c(=O)c(C(=O)O)cn3C2CC2)CC1)N/N=C/c1ccncc1,99.6% (inactive)
7,CC(C)(C)c1ccc(C(=O)Nc2sc3c(c2C(N)=O)CCC(=O)C3)cc1,-54.7% (active)
8,CN(C)Cc1ccc(C(=O)Nc2ccc3ncnc(Nc4ccc(Oc5cccc(F)c5)c(Cl)c4)c3c2)cc1,-63% (active)
9,COc1cc(Cl)cc(-c2nn(-c3cccc(NC(=O)Nc4cc(C(F)(F)F)cc(C(F)(F)F)c4)c3)cc2-c2ccncc2)c1,-2.95% (active)
10,CCn1cc(C(=O)O)c(=O)c2cc(F)c(N3CCN(CC(=O)Nc4ccccc4)C(C)C3)c(F)c21 (stereo not given),92.6% (inactive)
11,O=C(/C=C/C12c3ccccc3C(c3ccccc31)C1C(=O)NC(=O)C12)c1ccccc1 (stereo not given),9.65% (active)
12,Clc1ccc2[nH]cc(-c3cncn3CCc3ccccc3)c2c1,7.96% (active)
13,Cc1ccncc1C(N)=O,93.8% (inactive)
14,COc1ccc(C2=NNC(c3cc(Cc4ccc(O)c(C5CC(c6ccc(OC)cc6)=NN5)c4)ccc3O)C2)cc1 (stereo not given),65% (inactive)
15,COC(=O)c1cc(O)c2cc3c(cc2c1-c1cc(OC)c(OC)c(OC)c1)OCO3,-8.52% (active)
16,O=C(CCCCC1CCSS1)Nc1ncnc2n[nH]c(-c3ccc(Oc4ccccc4)cc3)c12 (stereo not given),95.9% (inactive)
17,O=C(NNc1ccc(-c2ccccc2)nn1)c1ccc(F)cc1,98.2% (inactive)
18,CCOc1cccc(/C(N)=N/C(N)=N/c2nc3ccccc3s2)c1,85.6% (inactive)
19,CCC(=O)Oc1cc(/C=C/C(=O)O[C@H]2C[C@H]3CN4CCc5c([nH]c6cc(OC)ccc56)[C@@H]4C[C@@H]3[C@@H](C(=O)OC)[C@@H]2OC)ccc1OC,71.3% (inactive)
20,Fc1cccc(-c2[nH]nc3nc(Nc4cccnc4)sc23)c1,11.9% (inactive)

row,Compound,growth
1,O=C(Nc1cccc2ccccc12)c1cc2ccccc2cc1O,-17.6% (active)
2,O=S(=O)(NCCNc1cc(-c2cn(-c3ccccc3)nc2-c2ccccc2)ccn1)c1ccc(F)cc1,58% (inactive)
3,Cn1cc(-c2csc(-c3c[nH]c4ccc(Br)cc34)n2)c2ccnc(Cl)c21,14% (inactive)
4,C[C@@H]1C(=O)N(C[C@H](Cc2ccccc2)NC(=O)OCc2ccccc2)[C@]1(Cc1ccccc1)C(=O)OCc1ccccc1,24.6% (inactive)
5,C=C1C(=O)O[C@H]2[C@H]1CC/C(CNC(=O)/C=C/c1ccccc1)=C\CC[C@@]1(C)O[C@@H]21,-30.2% (active)
6,COc1cc(-c2nc3ccccc3s2)ccc1NC(=O)COc1ccc(Cl)cc1,21.3% (inactive)
7,CCC(C)(O)CCC(C)(O)CC (stereo not given),106% (inactive)
8,O=C(Cn1ccnc1)Nc1ccc(-c2nc3ccccc3s2)cc1,0.748% (active)
9,O=C(c1ccccc1)[C@H]1[C@@H]2CCCN2[C@]2(C(=O)Nc3ccc(F)cc32)[C@]12C(=O)Nc1ccccc12,96.2% (inactive)
10,C[C@H]1[C@H](C)CC[C@]2(C(=O)OCCCC[P+](c3ccccc3)(c3ccccc3)c3ccccc3)CC[C@]3(C)C(=CC[C@@H]4[C@@]5(C)CC[C@H](OC(=O)C(Cl)Cl)C(C)(C)[C@@H]5CC[C@]43C)[C@H]12,-70.3% (active)
11,CCc1cccc2c1S/C(=C/c1ccc(OC)cc1)C2=O,27.3% (inactive)
12,Nc1ccn(C2OC(CO)C(O)C2O)c(=O)n1 (stereo not given),76% (inactive) and 106% (inactive) and 118% (inactive)
13,CCOC(=O)n1cc(-c2nonc2-c2cn(C)c3ccccc23)c2ccccc21,13.1% (inactive)
14,Cc1ccc([P+](Cc2ccccc2)(c2ccccc2)c2ccccc2)cc1,-13.5% (active)
15,COc1ccc(-c2noc(C(=O)O)c2-c2cc(OC)c(OC)c(OC)c2)cc1,24.7% (inactive)
16,O=C1C(=O)c2ccc(Br)cc2-c2cc(Br)ccc21,0.713% (active)
17,O=C(NCc1ccco1)Nc1c(Cl)cc(Cl)cc1Cl,87.8% (inactive)
18,Cc1ccc2c(n1)C(=O)C(Cl)=C(Nc1ccc(C(F)(F)F)cc1)C2=O,-48.5% (active)
19,CCCC(=O)Oc1ccc(CC)cc1,117% (inactive)
20,COc1ccc(/C=N\Nc2nc(SCCC(C)C)nc(-c3ccc(OC)cc3)c2C#N)cc1,35.9% (inactive)
